# “And” between values parts separate entries of the source, which are not always exact repeats. Equal entries are not always repeated. More than one record can exist for a structure, and the calls need not agree. The source made the active and inactive calls.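 The calls were made as follows, unless noted: active = compounds whose cell count with miR-34 switched on is under 0.7 times the count with it off; inactive = the rest.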
# Legend:
# [1] = hESC survival regulators, cell-based (AID 493140; call rule not given here;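 also: cells exposed to compounds for four days before counting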); settings: human embryonic stem cell survival screen; stronger effect = higher value
# [2] = sensitizers of A549 cells to miR-34 induction, primary screen, imaging, A549 dox-inducible miR-34, nuclei and caspase counts (AID 1347080); settings: A549 miR-34 inducible, Hoechst nuclei count, 48 h
# [3] = inhibitors of Cryptococcus chitosan production, flow cytometry, Cibacron Brilliant Red staining (AID 1347148; call rule not given here;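 also: compound exposure lasted three days at 37 degrees C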); settings: Cryptococcus neoformans chitosan, stronger effect = lower value; at 10 µM unless noted
# [4] = circadian clock period modulators, cell-based, LOPAC library, luminescence reporter (AID 2774; call rule not given here;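 also: values are relative to mean of DMSO wells on each plate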); settings: circadian reporter cells, at 7 µM, actives lie on both sides
# [5] = liver-stage malaria parasite growth inhibition, primary screen, cell-based, HepG2, luciferase luminescence, HepG2 viability (AID 624349; in the data active = parasite load remaining mostly below about 12%, no sharp cut-off; inactive = mostly above about 10%;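 also: 100% = mean of DMSO negative control wells on the same plate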); settings: P. berghei liver stage in HepG2, luciferase luminescence, concentration not given here; parasite load remaining: stronger effect = lower value; viability: measured here: HepG2 viability without parasites
# [6] = system: Hepatitis C virus NS3 helicase; test: HCV NS3 helicase inhibitors, primary screen, biochemical, fluorescence polarization, LOPAC1280 library (AID 687035; in the data active = inhibition above about 37%); settings: Purified HCV NS3 helicase, Cy5-dT15 ssDNA binding fluorescence polarization; stronger effect = higher value; concentration not given here
# [7] = Cy5 fluorescence quenching or enhancement artefacts, artefact control for HCV NS3 helicase inhibitor project, biochemical, LOPAC1280 (AID 687037; call rule not given here); settings: Cy5-DNA-NS3h complex fluorescence interference counterscreen
# [8] = phospholipid biosynthesis inhibitors in animal cells, primary screen, cell-based, LOPAC library, screen 4 (AID 1347384; call rule not given here); settings: phospholipid biosynthesis inhibition screen, at 10 µM
# [9] = survival rescue of mitochondrial mutant cells in low glucose, primary screen, MELAS cybrids, Rieske KO mouse fibroblasts, CellTiter-Glo (AID 1508586;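 active = mean z-score across replicates of 1.96 or higher in either the MELAS or the Rieske mutant cell line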;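 also: z relative to plate mean and SD of compound and empty wells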)
# [10] = viability rescue of complex I mutant cybrids, primary screen, cell-based, galactose medium, ATP luminescence (AID 1645843;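 active = z-score of at least 1.8 in each of two replicates, scored against plate mean and spread of sample wells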;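 also: positive z means more ATP and so rescue of galactose-driven cybrid death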); settings: complex I mutant cybrid cells, 72 h, stronger effect = higher value
# [11] = modifiers of HSF1 nuclear foci, imaging, Selleck Cancer Library (AID 1347162; in the data active = plate-normalised HSF1 focus index below about 0.46); settings: human cells, at 10 µM; SSMD: measured here: HSF1 foci SSMD mean; cell count: measured here: cell number; plate-normalised HSF1 focus index: stronger effect = lower value
# [12] = stronger effect = lower value, cell number ratio, induced over uninduced
# [13] = measured here: relative caspase fold change +Dox/-Dox
# [14] = measured here: total cells with miR-34 induction, stronger effect = lower value
# [15] = measured here: total cells without miR-34 induction
# [16] = MELAS cybrid survival, CellTiter-Glo 48 h, stronger effect = higher value
# [17] = Rieske KO mouse fibroblast survival, CellTiter-Glo 72 h
smiles,measurement,setting,value
CCCCCCCC/C=C\C/C=C\C/C=C\CCCC(=O)NCCO,survival,[1],87.2 (inactive)
same,fold change,[2]; [12],0.911 (inactive) and 1.07 (inactive)
same,fold change,[2]; [13],0.981 and 0.763
same,cell count,[2]; [14],6100 and 5740
same,cell count,[2]; [15],6690 and 5350
same,fold fluorescence,[3],4.64 (inactive)
CC(C)(C)[C@]1(O)CCN2C[C@H]3c4ccccc4CCc4cccc(c43)[C@@H]2C1,period change,[4],0.045 hour (inactive) and 0.1 hour (inactive)
same,parasite load remaining,[5],63.7% (inactive)
same,viability,[5],156%
same,inhibition,[6],0% (inactive) and -5% (inactive)
same,fluorescence ratio (interference),[7],1 (inactive)
same,fold change,[2]; [12],1.18 (inactive) and 1.07 (inactive) and 0.945 (inactive)
same,fold change,[2]; [13],1.07 and 1.2 and 1.29
same,cell count,[2]; [14],6310 and 6160 and 8940
same,cell count,[2]; [15],5360 and 5740 and 9460
same,outcome,[8],inactive
same,z-score,[9]; [16],0.22 (inactive)
same,z-score,[9]; [17],-0.23
same,z-score,[10],-1.48 (inactive) and -1.34 (inactive) and -0.325 (inactive)
COc1ccc(C(=O)NCc2cccnc2)cc1C(=O)NCc1cccnc1,period change,[4],-0.05 h (inactive)
same,survival,[1],25.1 (inactive)
same,parasite load remaining,[5],27.2% (inactive) and 91.5% (inactive) and 35% (inactive)
same,viability,[5],71% and 87.7% and 69.5%
same,inhibition,[6],-2% (inactive)
same,fluorescence ratio (interference),[7],1 (inactive)
same,fold change,[2]; [12],0.938 (inactive) and 0.931 (inactive) and 0.857 (inactive)
same,fold change,[2]; [13],1.32 and 2 and 1.31
same,cell count,[2]; [14],10400 and 9270
same,cell count,[2]; [15],11100 and 9960 and 10800
same,outcome,[8],inactive
same,z-score,[9]; [16],0.681 (inactive) and 0.373 (inactive)
same,z-score,[9]; [17],0.414 and 0.0826
same,z-score,[10],0.09 (inactive) and 0.34 (inactive)
CCCCC[C@H](O)/C=C/[C@H]1C(=O)C[C@H](O)[C@@H]1C/C=C\CCCC(=O)O,survival,[1],96.1 (inactive)
same,fold change,[2]; [12],0.966 (inactive) and 0.979 (inactive)
same,fold change,[2]; [13],1.13 and 1.66
same,cell count,[2]; [14],6220 and 5740
same,cell count,[2]; [15],6440 and 5870
same,fold fluorescence,[3],3.99 (inactive)
COC(=O)C1=C(C)NC(C)=C(C(=O)OC2CCCN(Cc3ccccc3)C2)C1c1cccc([N+](=O)[O-])c1 (stereo not drawn),fold change,[2]; [12],1.82 (inactive) and 1.04 (inactive)
same,fold change,[2]; [13],0.615 and 0.533
same,cell count,[2]; [14],3920 and 6890
same,cell count,[2]; [15],2160 and 6660
same,outcome,[8],inactive
same,z-score,[9]; [16],-0.438 (inactive)
same,z-score,[9]; [17],-0.0848
same,z-score,[10],-1.88 (inactive)
CC(=O)N[C@@H](CSC/C=C(\C)CC/C=C(\C)CCC=C(C)C)C(=O)O,survival,[1],97.2 (inactive)
same,fold change,[2]; [12],0.899 (inactive) and 1.06 (inactive)
same,fold change,[2]; [13],1.4 and 1.04
same,cell count,[2]; [14],5730 and 5900
same,cell count,[2]; [15],6380 and 5570
same,fold fluorescence,[3],5 [at 136 µM] (inactive)
C#CCCCCCCCCCCCCCCCC(=O)O,survival,[1],96.8 (inactive)
same,fold change,[2]; [12],0.987 (inactive) and 1.06 (inactive)
same,fold change,[2]; [13],1.49 and 0.91
same,cell count,[2]; [14],5840 and 5920
same,cell count,[2]; [15],5920 and 5580
same,fold fluorescence,[3],5.76 (inactive)
CCCCC/C=C\C/C=C\C/C=C\CCCCC(=O)O,survival,[1],76.5 (inactive)
same,fold change,[2]; [12],0.948 (inactive) and 1.06 (inactive)
same,fold change,[2]; [13],1.2 and 0.96
same,cell count,[2]; [14],5680 and 5970
same,cell count,[2]; [15],5990 and 5660
same,fold fluorescence,[3],4.86 (inactive)
Nc1ccc2ncnc(NCCc3ccc(Oc4ccccc4)cc3)c2c1,parasite load remaining,[5],1.5% (active)
same,viability,[5],70.6%
same,fold change,[2]; [12],0.738 (inactive) and 0.708 (inactive) and 0.683 (active)
same,fold change,[2]; [13],1.4 and 1.31 and 3.23
same,cell count,[2]; [14],2180 and 3030 and 5480
same,cell count,[2]; [15],2950 and 4280 and 8020
same,SSMD,[11],-5.88
same,cell count,[11],2600
same,plate-normalised HSF1 focus index,[11],0.65 (inactive)
same,z-score,[9]; [16],-0.305 (inactive)
same,z-score,[9]; [17],-0.135
CCCCCCCCCCCCC/C=C/[C@@H](O)[C@@H](N)CO,survival,[1],98.4 (inactive) and 83.2 (inactive)
same,fold change,[2]; [12],0.985 (inactive) and 0.945 (inactive)
same,fold change,[2]; [13],1.13 and 1.49
same,cell count,[2]; [14],6200 and 6060
same,cell count,[2]; [15],6290 and 6410
same,fold fluorescence,[3],8.01 (inactive)
CCc1cncnc1N1CCN(Cc2nc3ccc(C(F)(F)F)cc3[nH]2)CC1,fold change,[2]; [12],0.998 (inactive) and 0.92 (inactive)
same,fold change,[2]; [13],1.49 and 0.523
same,cell count,[2]; [14],6670 and 5920
same,cell count,[2]; [15],6690 and 6430
same,SSMD,[11],2.94
same,cell count,[11],7470
same,plate-normalised HSF1 focus index,[11],1.18 (inactive)
same,outcome,[8],inactive
same,z-score,[9]; [16],0.232 (inactive)
same,z-score,[9]; [17],0.0669
same,z-score,[10],-1.37 (inactive)

# Reference: PubChem BioAssay
